Values joined by “and” are separate entries in the source; they are usually repeats but may differ in a detail not shown here. Equal values may be shown once. Results filed as inconclusive are left out. A call without a number means that no potency is given here. More than one record can exist for a structure, and the calls need not agree. Active and inactive are the calls of the source. Unless noted, calls come from the whole dose curve; as a rule, active = well fitted curve in the direction sought with a large enough effect in the repeat runs; inconclusive = weak or mixed curves; inactive = no such curve, though single readings can be large; an effect the other way counts as inactive or inconclusive.
Key:
[1] = qHTS assay to identify small molecule antagonists of the glucocorticoid receptor (GR) signaling pathway - cell viability counter screen (AID 720693); details: GR-bla HeLa viability, CellTiter-Glo luminescence, 18 h, with 5 nM dexamethasone present; series mostly up to 58.5 µM; note: nearly all actives have a fitted effect of over 55% in size
[2] = qHTS assay for identifying genotoxic compounds that show differential cytotoxicity against isogenic chicken DT40 cell lines with known DNA damage response pathways - wild type cell line (AID 743012); details: DT40 wild type chicken cells viability, CellTiter-Glo, 40 h; series mostly up to 68.4 µM; note: nearly all actives have a fitted effect of over 60% in size; note: potency is the fitted concentration of half-maximal effect
Procedure, shortened: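 First, wild type DT40 cells were plated at 300 per well and equilibrated about 0.5 h at 37 C/5% CO2. Next, compounds in DMSO were added and exposure lasted 40 h. Finally, CellTiter-Glo was added for 30 min at room temperature and luminescence recorded.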

[3] = qHTS assay for identifying genotoxic compounds that show differential cytotoxicity against isogenic chicken DT40 cell lines with known DNA damage response pathways - Rev3 mutant cell line (AID 743014); details: chicken DT40 Rev3-/- viability, CellTiter-Glo, 40 h; series mostly up to 68.4 µM; note: nearly all actives have a fitted effect of over 55% in size; note: potency is the fitted concentration of half-maximal effect
[4] = qHTS assay for identifying genotoxic compounds that show differential cytotoxicity against isogenic chicken DT40 cell lines with known DNA damage response pathways - Rad54/Ku70 mutant cell line (AID 743015); details: DT40 Rad54/Ku70 mutant viability, CellTiter-Glo, 40 h; series mostly up to 66.8 µM; note: nearly all actives have a fitted effect of over 60% in size; note: potency is the fitted concentration of half-maximal effect
[5] = qHTS assay to identify small molecule antagonists of the androgen receptor (AR) signaling pathway - cell viability counter screen (AID 743033; note: nearly all actives have a fitted effect of over 45% in size); details: AR-bla HEK293 viability, CellTiter-Glo luminescence, 16 h; series mostly up to 58.5 µM
[6] = qHTS assay to identify small molecule antagonists of the androgen receptor (AR) signaling pathway using the MDA cell line - cell viability counter screen (AID 743041; note: nearly all actives have a fitted effect of over 45% in size); details: MDA-kb2 viability, CellTiter-Fluor, 16 h, cells co-treated with R1881 androgen agonist; series mostly up to 70.3 µM
Procedure, shortened: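 MDA-kb2 AR-luc cells (MMTV-luciferase, AR/GR responsive) treated with compounds plus R1881 agonist for 16 h at 37C. CellTiter-Fluor added at 15.5 h; fluorescence read after 30 min in the same wells.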

[7] = target: Androgen receptor (Homo sapiens) (UniProt P10275); test: qHTS assay to identify small molecule antagonists of the androgen receptor (AR) signaling pathway (AID 743035; active = well fitted inhibition curve with a large enough effect in the signal ratio in the repeat runs, not every such curve was filed as active; the % refers to the signal ratio); details: HEK293 AR-UAS-bla, R1881-stimulated, beta-lactamase FRET, 16 h; series mostly up to 58.5 µM
Procedure, shortened: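 Beta-lactamase FRET read (2 h RT incubation with LiveBLAzer B/G) following 16 h of compound plus R1881 treatment of AR-UAS-bla HEK293 cells, which had been pre-incubated 4 h at 37C.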

[8] = target: Androgen receptor (Homo sapiens) (UniProt P10275); test: qHTS assay to identify small molecule agonists of the androgen receptor (AR) signaling pathway (AID 743036; active = well fitted activation curve with a large enough effect in the signal ratio in the repeat runs, with a control signal flat, not every such curve was filed as active; the % refers to the signal ratio); details: HEK293 AR-UAS-bla GripTite, beta-lactamase FRET ratio, 16 h; series mostly up to 62.4 µM
Procedure, shortened: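 AR-bla HEK293 cells, 2,000/well; 4 h preincubation 37C/5% CO2; compound (DMSO) 16 h at 37C; LiveBLAzer B/G FRET substrate 2 h RT; fluorescence intensity read-out.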

[9] = target: Androgen receptor (Homo sapiens) (UniProt P10275); test: qHTS assay to identify small molecule agonists of the androgen receptor (AR) signaling pathway using the MDA cell line (AID 743040; note: nearly all actives have a fitted effect of over 20% in size); details: MDA-kb2 AR-luc cells, MMTV luciferase, 16 h, stronger effect = higher value; series mostly up to 70.3 µM
Procedure, shortened: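 MDA-kb2 breast carcinoma cells carrying MMTV-luciferase (responsive to AR and GR), plated 5 h then treated 16 h with compounds at 37C, 0% CO2. Read-out was ONE-Glo luminescence after 30 min at room temperature.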

[10] = target: Androgen receptor (Homo sapiens) (UniProt P10275); test: qHTS assay to identify small molecule antagonists of the androgen receptor (AR) signaling pathway using the MDA cell line (AID 743042; note: nearly all actives have a fitted effect of over 55% in size); details: MDA-kb2 AR-luc, MMTV luciferase, R1881 antagonist, 16 h; series mostly up to 70.3 µM
Procedure, shortened: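 MDA-kb2 breast carcinoma cells carrying MMTV-luciferase (AR/GR responsive) were co-treated with compounds and the agonist R1881 for 16 h at 37C. Inhibition read as ONE-Glo luminescence; CellTiter-Fluor fluorescence measured in parallel for cytotoxicity.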

Sequence of Androgen receptor (Homo sapiens) (P10275 whole entry, looked up): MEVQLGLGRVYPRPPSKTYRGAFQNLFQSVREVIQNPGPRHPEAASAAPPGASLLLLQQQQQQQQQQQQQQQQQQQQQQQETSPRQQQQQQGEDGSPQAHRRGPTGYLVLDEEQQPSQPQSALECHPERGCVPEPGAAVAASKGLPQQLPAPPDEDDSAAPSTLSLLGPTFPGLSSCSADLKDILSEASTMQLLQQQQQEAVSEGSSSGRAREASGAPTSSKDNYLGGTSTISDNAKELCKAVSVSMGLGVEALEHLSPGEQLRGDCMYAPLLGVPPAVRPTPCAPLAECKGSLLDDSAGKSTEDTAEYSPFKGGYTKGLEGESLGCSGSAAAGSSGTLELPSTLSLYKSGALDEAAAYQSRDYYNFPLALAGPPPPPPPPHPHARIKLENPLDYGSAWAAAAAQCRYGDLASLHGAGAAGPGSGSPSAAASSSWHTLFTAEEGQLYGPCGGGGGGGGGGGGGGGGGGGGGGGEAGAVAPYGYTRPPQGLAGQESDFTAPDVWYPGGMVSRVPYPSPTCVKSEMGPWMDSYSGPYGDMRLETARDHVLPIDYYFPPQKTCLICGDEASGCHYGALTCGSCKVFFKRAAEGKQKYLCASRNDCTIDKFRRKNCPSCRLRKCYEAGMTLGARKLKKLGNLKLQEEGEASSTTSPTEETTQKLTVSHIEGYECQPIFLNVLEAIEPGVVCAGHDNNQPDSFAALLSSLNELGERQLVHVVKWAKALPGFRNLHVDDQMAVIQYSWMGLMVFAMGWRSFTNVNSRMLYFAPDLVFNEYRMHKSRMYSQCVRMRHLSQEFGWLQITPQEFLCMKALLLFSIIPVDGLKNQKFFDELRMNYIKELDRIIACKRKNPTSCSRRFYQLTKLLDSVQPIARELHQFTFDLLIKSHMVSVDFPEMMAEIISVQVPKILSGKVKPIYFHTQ

Row | Structure (SMILES) | Potency [1] | Potency [2] | Potency [3] | Potency [4] | outcome [5] | outcome [6] | Potency [7] | outcome [8] | outcome [9] | Potency [10]
1 | CCOP(=S)(OCC)Oc1ccc([N+](=O)[O-])cc1 | inactive | inactive | inactive | inactive | inactive | inactive |  |  |  | 
2 | CSc1nnc(C(C)(C)C)c(=O)n1N | inactive | inactive | inactive | inactive | inactive | inactive |  |  |  | 
3 | c1ccc2c(c1)CCCC2 | inactive | inactive |  | inactive | inactive | inactive | inactive | inactive | inactive | inactive
4 | CN(C)C(=O)C(c1ccccc1)c1ccccc1 | inactive | inactive |  | inactive | inactive | inactive |  |  |  | 
5 | Nc1cccc(Cl)c1 | inactive | inactive | inactive | inactive | inactive | inactive |  |  |  | 
6 | CCNc1nc(Cl)nc(NC(C)C)n1 | inactive | inactive |  | inactive | inactive | inactive |  |  |  | 
7 | Clc1cnc(Oc2ccc(Oc3ncc(Cl)cc3Cl)cc2)c(Cl)c1 | inactive | inactive | inactive | inactive and 30.6 µM (active) | inactive | inactive |  |  |  | 
8 | CCCOC(=O)c1ccccc1C(=O)OCCC | inactive | inactive |  | inactive | inactive | inactive |  |  |  | 
9 | Cc1ccc(O)c(C)c1 | inactive | inactive | inactive | inactive | inactive | inactive |  |  |  | 
10 | ClCCOCCCl | inactive | inactive |  | inactive | inactive | inactive |  |  |  | 
11 | COc1nc(NC(C)C)nc(NC(C)C)n1 | inactive | inactive | inactive | inactive | inactive | inactive |  |  |  | 
12 | FC(F)(F)c1ccc(Cl)cc1 | inactive | inactive | inactive | inactive | inactive | inactive |  |  |  | 
13 | [N-]=[N+]=CC(=O)OC[C@H](N)C(=O)O | inactive | inactive |  | inactive | inactive | inactive |  |  |  | 
14 | Oc1c(Br)cc(Br)cc1Br | inactive | inactive |  | inactive | inactive | inactive |  |  |  | 
15 | CCCCC(CC)C(=O)Cl (centres undefined) | inactive | inactive |  | inactive | inactive | inactive |  |  |  | 
16 | O=S(=O)(O)OOS(=O)(=O)O | inactive | inactive |  | inactive | inactive | inactive |  |  |  | 
17 | CC(C)(C)C(=O)CCl | inactive | inactive |  | inactive | inactive | inactive | inactive | inactive | inactive | inactive

Row | Structure (SMILES) | Potency [1] | Potency [2] | Potency [3] | Potency [4] | outcome [5] | outcome [6] | Potency [7] | outcome [8] | outcome [9] | Potency [10]
18 | Cl[C@H]1OCCO[C@@H]1Cl | inactive | inactive |  | inactive | inactive | inactive |  |  |  | 
19 | CCCCCCCCCCCCCCCCCC(=O)O | inactive | inactive |  | inactive | inactive | inactive |  |  |  | 
20 | CNC(=O)O/N=C/C(C)(C)S(C)(=O)=O | inactive | inactive |  | inactive | inactive | inactive | inactive | inactive | inactive | inactive
21 | O=C(O)c1cc(Oc2ccc(C(F)(F)F)cc2Cl)ccc1[N+](=O)[O-] | inactive | inactive | inactive | inactive | inactive | inactive |  |  |  | 
22 | C=CC(=O)OCCCCCC(C)C | inactive | inactive |  | inactive | inactive | inactive | inactive | inactive | inactive | inactive
23 | O=C/C=C/c1ccccc1 | inactive | inactive | inactive | inactive | inactive | inactive |  |  |  | 
24 | CN(C)CCC#N | inactive | inactive | inactive | inactive | inactive | inactive |  |  |  | 
25 | Cc1cc(Cl)ccc1OC(C)C(=O)O (centres undefined) | inactive | inactive | inactive | inactive | inactive | inactive |  |  |  | 
26 | N#Cc1cccc(C#N)c1 | inactive | inactive | inactive | inactive | inactive | inactive |  |  |  | 
27 | COC(=O)Nc1cccc(OC(=O)Nc2cccc(C)c2)c1 | inactive | inactive | inactive | inactive | inactive | inactive |  |  |  | 
28 | COP(=S)(OC)SCN1C(=O)c2ccccc2C1=O | inactive | 48.6 µM (active) | 61.6 µM (active) | inactive | inactive | inactive |  |  |  | 
29 | C[C@]12CC[C@H](O)CC1=CC[C@@H]1[C@@H]2CC[C@]2(C)C(=O)CC[C@@H]12 | inactive | 29.8 µM (active) |  | 29.8 µM (active) and 61.2 µM (active) and 54.5 µM (active) | inactive | inactive |  |  |  | 
30 | OCC(O)CCl (centres undefined) | inactive | inactive | inactive | inactive | inactive | inactive |  |  |  | 
31 | Cc1cccc(N)c1C | inactive | inactive | inactive | inactive | inactive | inactive |  |  |  | 
32 | CCOP(=S)(OCC)Oc1cc(C)nc(C(C)C)n1 |  |  | inactive |  |  |  |  |  |  | 
33 | CNC(=O)Oc1cccc2ccccc12 |  |  | inactive |  |  |  |  |  |  | 

Source: PubChem BioAssay (Tox21)
